# Measurements: the supplement of paper PMC13380429
# Columns and labels:
# [1] = tested on: Vero E6 infected with SARS-CoV-2; assay: morphology score (similarity to uninfected cells); higher = more like uninfected cells; details: 24 h
# [2] = tested on: Vero E6 infected with SARS-CoV-2; assay: SARS-CoV-2 infection rate relative to infected DMSO; higher = more infection, active = 60 or less; details: 24 h
Structure (SMILES),morphology score [1],SARS-CoV-2 infection rate [2]
Cc1cc(Nc2cc(CN3CCOCC3)c3nc(C)c(Cc4ccc(Cl)cc4F)n3n2)n[nH]1 (0.833333 µM),-0.0116,107% (inactive)
N[C@H](C(=O)O)c1ccc(O)c(C(=O)O)c1 [3-carboxy-4-hydroxyphenylglycine-(S)] (10 µM),0.115,95% (inactive)
O=c1cc(N2CCNCC2)oc2c(-c3ccccc3)cccc12 (10 µM),0.175,101% (inactive)
CN(C(=O)c1ccc(F)cc1C(F)(F)F)C1CCN(c2nnc(-c3ccnn3C)c3ccccc23)CC1 [taladegib] (10 µM),0.0832,102% (inactive)
CCOCCn1c(N2CCCN(C)CC2)nc2ccccc21 [emedastine] (10 µM),0.137,100% (inactive)
CCN(CC)C(=O)[C@@]1(c2ccccc2)C[C@H]1CN [milnacipran] (10 µM),0.0186,105% (inactive)
O=C1CCC[C@@H]2[C@H]3CCC[N+]4([O-])CCC[C@@H](CN12)[C@@H]34 (stereo partly drawn) [oxymatrine] (10 µM),-0.00407,100% (inactive)
C=CC(=O)Nc1cc(Nc2nccc(-c3cn(C)c4ccccc34)n2)c(OC)cc1N(C)CCN(C)C [osimertinib] (10 µM),-0.27,110% (inactive)
"BrC1C(Br)C(Br)C(Br)C(Br)C1Br (stereo not drawn) [1,2,3,4,5,6-hexabromocyclohexane] (10 µM)",0.416,85% (inactive)
CCc1nn(CCCN2CCN(c3cccc(Cl)c3)CC2)c(=O)n1CCOc1ccccc1 [nefazodone] (10 µM),0.0652,106% (inactive)
O=C(OC(C(F)(F)F)C(F)(F)F)N1CCC(C(O)(c2ccc3c(c2)OCO3)c2ccc3c(c2)OCO3)CC1 (10 µM),0.159,93.5% (inactive)
CN1CCN(c2cccc(Nc3nc4c(-c5ccc(S(C)(=O)=O)cc5)cccn4n3)c2)CC1 (0.833333 µM),0.157,106% (inactive)
Nc1nc(NCCc2ccc(O)cc2)nc2nc(-c3ccco3)nn12 (10 µM),-0.0969,111% (inactive)
NC(=O)c1cn(Cc2c(F)cccc2F)nn1 [rufinamide] (10 µM),0.218,102% (inactive)
NCC(=O)Nc1ccc(-n2nc(C(F)(F)F)cc2-c2ccc3c(ccc4ccccc43)c2)cc1 (0.833333 µM),-0.089,99.5% (inactive)
Cc1ccc(Oc2ccccc2-c2csc(N=C3NCCCN3)n2)c(C)c1 [abafungin] (10 µM),0.0754,100% (inactive)
CCCc1nc(C(C)(C)O)c(C(=O)O)n1Cc1ccc(-c2ccccc2-c2nnn[nH]2)cc1 [olmesartan] (10 µM),0.0191,102% (inactive)

Structure (SMILES),morphology score [1],SARS-CoV-2 infection rate [2]
C=CCC1(CC(C)C)C(=O)NC(=O)NC1=O [butalbital] (10 µM),-0.0632,117% (inactive)
N[C@@H](C(=O)O)[C@@H](OCc1ccccc1)C(=O)O.N[C@H](C(=O)O)[C@H](OCc1ccccc1)C(=O)O (10 µM),0.0333,106% (inactive)
O=C1CCc2cc(OCCCCc3nnnn3C3CCCCC3)ccc2N1 [cilostazol] (10 µM),-0.112,110% (inactive)
Cc1nccn1CC1CCc2c(c3ccccc3n2C)C1=O (stereo not drawn) [ondansetron] (10 µM),0.253,90% (inactive)
CCN(c1cc(C#CCN2CCOCC2)cc(C(=O)NCc2c(C)cc(C)[nH]c2=O)c1C)[C@H]1CC[C@H](N(C)CCOC)CC1 (10 µM),0.163,100% (inactive)
Cc1ccc(S(=O)(=O)NCl)cc1 [chloramine-T] (10 µM),0.043,104% (inactive)
CCC(=O)N1CCN(c2ccc(-n3c(=O)ccc4cnc5ccc(-c6cnc7ccccc7c6)cc5c43)cc2C(F)(F)F)CC1 [torin-1] (10 µM),-0.0739,107% (inactive)
Cn1nnnc1SCC1=C(C(=O)O)N2C(=O)[C@@H](NC(=O)[C@H](OC=O)c3ccccc3)[C@H]2SC1 [cefamandole-nafate] (10 µM),0.0598,102% (inactive)
CCC(=O)O[C@H]1CC[C@H]2[C@@H]3CCC4=CC(=O)CC[C@]4(C)[C@H]3CC[C@]12C (10 µM),-0.129,110% (inactive)
Nc1nccc(/C=C/c2ccccc2)n1 (10 µM),0.324,93% (inactive)
CCc1ccccc1OC[C@@H](O)CN[C@H]1CCCc2ccccc21 (10 µM),0.0335,93% (inactive)
O=C(N[C@H](Cc1ccccc1)C(=O)O)c1sc2cc(F)ccc2c1Cl (10 µM),0.16,79.5% (inactive)
CCOC(=O)[C@H](CCc1ccccc1)N[C@@H](C)C(=O)N1Cc2cc(OC)c(OC)cc2C[C@H]1C(=O)O [moexipril] (10 µM),0.183,90% (inactive)
CC(C)Cn1cnc2c1c(=O)n(C)c(=O)n2C [isbufylline] (10 µM),-0.0146,106% (inactive)
COc1cc2ncnc(Nc3cccc(Cl)c3)c2cc1OC [tyrphostin-AG-1478] (10 µM),-0.318,118% (inactive)
Clc1cccc(N2CCNCC2)c1 (10 µM),0.0057,114% (inactive)
CCS(=O)(=O)N1CCC([C@@H](C)n2c(C)c(C(=O)NCc3c(OC)cc(C)[nH]c3=O)c3ccccc32)CC1 (10 µM),-0.000259,102% (inactive)
